The record followed here is PubChem BioAssay AID1490 (National Center for Advancing Translational Sciences (NCATS), 2009).

Where “and” joins values, the source holds several entries; their conditions need not be identical. Equal values may be shown once. In all, about 310,000 compounds went through this assay and about 11,000 (3.5%) were called active. Inconclusive results (about 4%) are left out. Many of the other results were omitted from the sample, so actives are more common in it than they were. Unmarked numbers belong to inactive results. The call rests on the fitted dose curve; in most records, active means well fitted inhibition curve with a large enough effect; inconclusive means small, poorly fitted or top-dose-only effect, or another doubt; inactive means no such curve, though single readings can be large or run the other way.
Potency means the concentration at half of the fitted maximal effect.

In this test the target is 4'-phosphopantetheinyl transferase ffp (Bacillus subtilis) (UniProt Q9F4F7). Kind of test: qHTS Assay for Inhibitors of Bacillus subtilis Sfp phosphopantetheinyl transferase (PPTase).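 Further: the enzyme is Sfp with the accession as filed and its product quenches rhodamine fluorescence.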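 On largest response in the series, negative = inhibition: 0% = enzyme reaction without inhibitor and -100% = no enzyme wells.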 The conditions noted are these: Biochemical Sfp PPTase activity. The essentials:
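Fluorescence-quenching assay: 15 nM Sfp-PPTase preincubated 15 min at room temperature with compound, then 5 uM rhodamine-CoA and 12.5 uM BHQ-2-labelled YbbR peptide added. Fluorescence (ex 525/em 598 nm) read at start and after 30 min; difference gives rate.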
Consider `Nc1nonc1-n1nnc(C(=O)N/N=C\c2ccncc2)c1CN1CCCCC1`, for which the largest response in the series, negative = inhibition was 21.3%.
As to `CCN1C(=NCCc2cccnc2)N[C@@H](c2ccccc2)C(C(=O)OC)=C1C`, the largest response in the series, negative = inhibition is 4.98% and 1.06%.
Still for that read-out and setting: as for `COc1ccc2c(c1)O[C@@H](c1ccc3c(c1)OCO3)[C@H](OC(=O)NCc1ccco1)C2=O`, the figure is 1.2%; as for `Cc1nonc1NC(=O)c1oc2ccccc2c1C`, -2.27%.
The same measure, in the same setting: as for `O=C(O)c1ccc(NC(=O)c2ccc(COc3ccc(Cl)cc3)o2)cc1`, the figure is 9.95%; as for `Cc1cc(C)c(NC(=O)CN2CCCCCC2)c(C)c1`, -2.37%.
The same measure, in the same setting: as for `COC(CNC(=O)c1ccc2c(c1)ncn2-c1cc(C)cc(C)c1)OC`, the figure is 8.91%.
With `Cc1nc(N2CCOCC2)sc1C(=O)NN`, the Potency is 56.2 µM (active).
For the compound `CCN(CC)c1ccc2oc(=O)c(C)nc2c1`, the Potency is 14.1 µM (active).
On to `COC(=O)c1ccc(/C=N/N2C(C)CCCC2C)cc1` (stereo not drawn), for which the largest response in the series, negative = inhibition is 13.3%.
On to `O=C(C1CCC1)N1CCN(c2ccccc2)CC1`, for which the largest response in the series, negative = inhibition is 17.5%.
On the same count and under the same terms, as for `COc1ccc(CNC(=O)CN(c2ccc(OC)c(Cl)c2)S(=O)(=O)c2ccc(C)cc2)cc1`, the figure is 17.9%; as for `COC(=O)c1ccc2c(=O)n(CCN3CCOCC3)c(SCC(=O)Nc3cccc(OC)c3)nc2c1`, 0.982%.
In the case of `Cc1cnc(C(=O)OCc2c(C)cc(C(C)(C)C)cc2C)cn1`, the largest response in the series, negative = inhibition was -9.1%.
Same read-out and setting: as for `Cc1cc(C(F)(F)F)nn1-c1nc(-c2ccco2)cc(C(F)(F)F)n1`, the figure is 11.9%.
On to `Cn1c(Cn2nnc3ccccc32)nnc1SCC(=O)c1ccccc1F`, for which the Potency is 50.1 µM (active).
With `CCOC(=O)c1c(NC(=O)C2(C)Cc3ccccc3C(=O)O2)sc2c1CCCC2` (stereo not drawn), the Potency is 35.5 µM (active).
With `Cc1ccc(NS(=O)(=O)c2ccc(-c3ccc(=O)[nH]n3)o2)c(C)c1`, the largest response in the series, negative = inhibition is 23.5%.
Still for that read-out and setting: as for `CCCCC[C@H]1CN(C2CCCCC2)C(=O)[C@@H]1CC(=O)NCc1ccc(OC)cc1`, the figure is -4.46%; as for `CN(CC(=O)NCCN1CCOCC1)S(=O)(=O)c1ccc(F)cc1`, 16.5%.
In the case of `CCc1n[nH]c(=S)n1/N=C/c1c[nH]c2ccc(Br)cc12`, the largest response in the series, negative = inhibition is 11.4%.
The same measure, in the same setting: as for `COc1ccc(C(C(=O)NCC2CCCO2)N(C(=O)Cn2nnc3ccccc32)c2ccc(NC(C)=O)cc2)cc1OC` (stereo not drawn), the figure is 15.5%; as for `CC(=O)C1=C(C)NC(=O)NC1c1ccc2c(c1)OCO2` (stereo not drawn), 0.489%; as for `O=C(Nc1ccccc1N1CCN(C(=O)c2ccccc2)CC1)c1ccco1`, 14.1%.
Still for that read-out and setting: as for `COC(=O)[C@@H]1CC2=CC(=O)CC[C@]2(C)[C@@]23O[C@@H]2C[C@@]2(C)[C@@H](CC[C@@]24CCC(=O)O4)[C@H]13`, the figure is 10%; as for `OCCC(O)CO` (stereo not drawn), -2.96% and -0.468% and 9.51%; as for `CC(C)NS(=O)(=O)c1ccc(OCC(=O)NC2CCCCCC2)cc1`, 6.32%.
The same measure, in the same setting: as for `COc1ccc(CN2CCNC(=O)C2CC(=O)NCc2cn[nH]c2-c2ccccc2)c(F)c1` (stereo not drawn), the figure is 15.4%; as for `c1nc(COc2nsnc2N2CCOCC2)cs1`, 0.0907%.
With `NC(=O)c1c(NC(=O)CSc2nnc(-c3ccco3)n2N)sc2c1CCCC2`, the Potency is 5.62 µM (active).
As to `O=c1cc(O)nc(SCc2ccccc2Cl)[nH]1`, the largest response in the series, negative = inhibition was -17.3%.
In the case of `CC(O)COc1ccccc1` (stereo not drawn), the largest response in the series, negative = inhibition was 12.6%.
For `Cn1c(=O)[nH]c(=O)c2c1[nH]c(=S)n2Cc1ccccc1`, the Potency was 44.7 µM (active).
In the case of `O=C1CSC(=S)N1/N=C/c1ccc(O)c([N+](=O)[O-])c1`, the Potency is 39.8 µM (active).
`N#CCc1ccc(NC(=O)c2ccccc2C(=O)Nc2ccc(CC#N)cc2)cc1`: the largest response in the series, negative = inhibition is 5.96%.
The same measure, in the same setting: as for `COc1ccc(NC(=O)CCCN2C(=O)C(c3ccccc3)Oc3cccnc32)cc1` (stereo not drawn), the figure is 1.64%.
With `COc1cc(/C=C(/NC(=O)c2ccc(Cl)cc2Cl)C(=O)O)cc(OC)c1OC`, the largest response in the series, negative = inhibition is 1.15%.
On the same count and under the same terms, as for `NS(=O)(=O)c1ccc(NC(=S)N2CCCC2)cc1`, the figure is 13.2%; as for `N#C/C(=C\c1ccc(N2CCOCC2)o1)C(=O)N1CCOCC1`, -13.7%.
On the same count and under the same terms, as for `C=CCN1CCN(C(=O)CCCc2ccccc2)CC1`, the figure is 13.4%; as for `O=C(NCCCN1CCOCC1)c1cc2c(s1)CCC2`, 23.9%.
Consider `Cc1[nH][nH]c(=O)c1C(c1ccc(-c2ccc(Cl)cc2)o1)c1c(C)[nH][nH]c1=O`, for which the Potency was 39.8 µM (active).
`O=C1OC(/C=C/c2ccccc2)=NC/1=C/c1ccco1`: the largest response in the series, negative = inhibition is 12.2%.
Still for that read-out and setting: as for `COc1ccc(OC)c(NC(=O)c2ccc3c(c2)CCN3S(C)(=O)=O)c1`, the figure is 9.13%.
`S=c1[nH]nc(-c2cc(-c3ccccc3)n[nH]2)n1/N=C/c1c2ccccc2cc2ccccc12`: the Potency was 50.1 µM (active).
Consider `CC(C)CCNc1nc(N2CCCC2)c2c(c1C#N)CCN(C)C2`, for which the Potency is 70.8 µM (active).
As to `Cc1ccccc1CN1C[C@@H]2C[C@@H](c3cn(C)nc3-c3ccccc3)N3CCC[C@@]23C1=O`, the Potency is 3.16 µM (active).
`CCOc1cccc(/C=N/NC(=S)NCCN2CCOCC2)c1O`: the largest response in the series, negative = inhibition is 9.81%.
Still for that read-out and setting: as for `O=C1[C@H]2[C@H]3[C@H](O)[C@H](O)C/C(=N/OCc4ccccc4)[C@H]3CC[C@@H]2C(=O)N1Cc1ccccc1`, the figure is -7.38%.
Same read-out and setting: as for `COc1ccc(C)cc1NC(=O)CN(C)S(=O)(=O)c1ccc2c(c1)n(C)c(=O)c(=O)n2C`, the figure is 13.5%; as for `O=C(NCc1ccc(Cl)cc1)NCc1ccc(Cl)cc1`, -3.32%; as for `Cc1cc(C(=O)Nc2c(C)nn(Cc3ccccc3)c2C)on1`, 18.5%.
On the same count and under the same terms, as for `COc1ccc(/C=C(\C#N)c2c[nH]c3ccccc23)cc1`, the figure is 10.3%.
On to `COC(=O)CC1=NN(c2nc(C)cc(C)n2)C(=O)C1`, for which the Potency was 50.1 µM (active).
Regarding `Cc1ccc(C(=O)N/C(=C/c2ccco2)C(=O)NCCc2c[nH]c3ccccc23)cc1C`, the largest response in the series, negative = inhibition was 21.3%.
On the same count and under the same terms, as for `O=C(NC(c1ccccc1)c1ccccc1)N1CCN(CCO)CC1`, the figure is 5.46%.
For the compound `Cc1ccc(C2SCC(=O)N2c2ccccc2)cc1` (stereo not drawn), the largest response in the series, negative = inhibition was -9.8%.
Same read-out and setting: as for `O=C(Nc1nnc(-c2ccccc2F)s1)c1ccccc1F`, the figure is -1.78%.
The same measure, in the same setting: as for `O=C(c1cccc(C(=O)N2CCN(c3ccc(F)cc3)CC2)c1)N1CCN(c2ccc(F)cc2)CC1`, the figure is -15.2%; as for `Cc1ccc(S(=O)(=O)NNC(=O)/C=C/c2cccc(F)c2)cc1`, 9.18%.
The same measure, in the same setting: as for `CC(C)(C)c1cc(=O)n2c(nc3ccccc32)[nH]1`, the figure is 30.5%.
For the compound `Cc1cccc(C(=O)NCC(=O)OCC(=O)N2CC3(C)CC2CC(C)(C)C3)c1` (stereo not drawn), the largest response in the series, negative = inhibition is -0.692%.
The same measure, in the same setting: as for `S=C(NCCc1ccccc1)Nc1ccccc1`, the figure is -0.65%; as for `COc1ccc(NC(=O)C2C3CCC(O3)C2C(=O)O)cc1OC` (stereo not drawn), -8.26%.
As to `C[C@H](NC(=O)c1nc[nH]c1C(=O)NCC(=O)OC(C)(C)C)c1ccccc1`, the largest response in the series, negative = inhibition is 10.2%.
Still for that read-out and setting: as for `CN(CCc1ccccn1)C1CCCN(S(=O)(=O)c2ccccc2Cl)C1` (stereo not drawn), the figure is 8.81%; as for `C/C(=N\NC(=O)C(N)=O)c1ccc2c(c1)OCCO2`, -17.8%.
The same measure, in the same setting: as for `Cc1cc(NS(=O)(=O)c2ccc(NC(=O)C(C)Oc3cccc(C)c3C)cc2)nc(C)n1` (stereo not drawn), the figure is 8.85%.
Regarding `O=C(Nc1ccc(O)cc1)c1ccccc1O`, the largest response in the series, negative = inhibition is -1.36%.
As to `CCn1cc(C(=O)NCC2CCCO2)c(=O)c2cc(S(=O)(=O)N3CCCCC3)ccc21` (stereo not drawn), the largest response in the series, negative = inhibition was 4.08%.
Same read-out and setting: as for `CCc1ccc(NC(=O)C(=O)NNC(=O)c2cccs2)cc1`, the figure is 6.91%; as for `O=C(/C=C/c1ccc2c(c1)OCCO2)c1ccc(O)cc1`, -4.02%.
As for `COc1ccc(Nc2nc(-c3cccnc3)nc3ccccc23)cn1`, the largest response in the series, negative = inhibition is 5.49%.
For `Cc1ccc(-n2nc(-c3ccco3)cc2C(=O)NCc2cccnc2)cc1`, the Potency is 10 µM (active).
Regarding `Cc1cc(N(C)C)nc(Cl)n1`, the largest response in the series, negative = inhibition was -4.8%.
In the case of `c1ccc(-c2nc(NCc3ccco3)c3ccccc3n2)cc1`, the Potency is 11.2 µM (active).
As for `COc1cc(=O)[nH]c(=O)n1C(=O)Cc1ccccc1`, the largest response in the series, negative = inhibition was 9.86%.
Still for that read-out and setting: as for `Cn1nc(-c2ccccc2)c2cc([N+](=O)[O-])ccc21`, the figure is 15.4%.
With `COc1cc(NC(=S)N2CCCC(C)C2)c(OC)cc1Cl` (stereo not drawn), the Potency was 14.1 µM (active).
As to `Cc1cc(C)c(C#N)c(N2CCC(C(N)=O)CC2)n1`, the largest response in the series, negative = inhibition was 15.7%.
Still for that read-out and setting: as for `CCOC(=O)CC1(NC(=O)c2cc(COc3cncc(Cl)c3)on2)CCCCC1`, the figure is -1.1%.
Consider `Cc1cccc(CNc2ccnc(-c3cccnc3)n2)c1`, for which the Potency is 79.4 µM (active).
Consider `CCOC(OCC)OCC`, for which the largest response in the series, negative = inhibition is -10.1%.
Same read-out and setting: as for `FCOC(C(F)(F)F)C(F)(F)F`, the figure is 11.5%.
`CN(CCC(=O)Nc1cc(S(=O)(=O)N(C)C)ccc1Cl)CC(=O)Nc1ccc(F)cc1`: the largest response in the series, negative = inhibition is 13.5%.
Still for that read-out and setting: as for `Cc1nc2ccccc2c(=O)n1Cc1ccc([N+](=O)[O-])cc1`, the figure is -0.474%.
Take `Cc1ccc(SC(CC(=O)c2ccc(C(C)(C)C)cc2)C(=O)O)cc1` (stereo not drawn): the Potency was 28.2 µM (active).
In the case of `O=C1/C(=C/c2ccc3c(c2)OCO3)Oc2cc(OCC(=O)N3CC(O)C[C@H]3C(=O)O)ccc21` (stereo partly drawn), the largest response in the series, negative = inhibition was 2.62%.
The same measure, in the same setting: as for `Cc1ccc(Cn2cc(C(=O)NN)c(=O)c3ccc(F)cc32)cc1`, the figure is 10.7%; as for `CCN(CC)c1ccc(NC(=O)c2ccc(Cl)nc2)cc1`, 2.36%.
Still for that read-out and setting: as for `COc1ccc(C(=O)COC(=O)Cn2cnc3c2c(=O)n(C)c(=O)n3C)c(OC)c1`, the figure is 2.93%; as for `O=S(O)S(=O)(=O)O`, 7.74%; as for `CCc1cccc(C)c1NC(=O)CSc1nnc(-c2ccco2)n1N`, -3.08%.
